Experimental data as given in PubChem BioAssay AID1159580 (chemical genetic matrix, 2015).
Among all 5,500 compounds or so, about 2,000 (36%) were called active. Not shown: some 18% with an inconclusive outcome. Cut-off read from the data, not from the text of the source: active = normalized growth mostly below about 0.91 (no sharp cut-off); inconclusive = no clear call, values can overlap the other calls; inactive = mostly above about 0.92. The list shows a part of the results.

Assay: chemical genetic growth profiling, strain panel (AID 1159580);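 note: tested at 20 µM; growth read once vehicle control cultures reached saturation at 30 °C; 1 = growth at the plate median or of vehicle wells; lower values mean less growth of the strain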
Details: S. cerevisiae deletion strains, growth OD
[1] = locus YHR030C, strain SLT2, active compounds read low
[2] = locus YHR079C, strain IRE1, active compounds read low
[3] = locus YJL095W, strain BCK1, active compounds read low
[4] = locus YJR066W, strain TOR1, active compounds read low
[5] = locus YLR113W, strain HOG1, active compounds read low
[6] = locus YNL183C, strain NPR1, active compounds read low
[7] = locus YOR231W, strain MKK1, active compounds read low
[8] = locus YPL256C, strain CLN2, active compounds read low

Measured: normalized growth

COc1cc2c3cc1Oc1c(OC)c(OC)cc4c1[C@@H](Cc1cccc(c1)Oc1ccc(c(O)c1)C[C@@H]3N(C)CC2)N(C)CC4
inactive: [1] 1.02 | [2] 1.01 | [3] 0.994 | [4] 0.984 | [5] 0.968 | [6] 0.983 | [7] 1.03 | [8] 1.07

COc1ccc2cc1Oc1ccc(cc1)C[C@H]1c3c(cc4c(c3Oc3cc5c(cc3OC)CCN(C)[C@@H]5C2)OCO4)CCN1C
inactive: locus YAL021C, strain ccr4, active compounds read low 1.01 | locus YAL026C, strain drs2, active compounds read low 1.01 | locus YAL030W, strain snc1, active compounds read low 0.989 | locus YBL061C, strain skt5, active compounds read low 1.01 | locus YBR009C, strain hhf1, active compounds read low 0.959 | locus YBR023C, strain chs3, active compounds read low 1.01 | locus YBR171W, strain sec66, active compounds read low 0.982 | locus YBR231C, strain swc5, active compounds read low 0.959 | locus YBR279W, strain paf1, active compounds read low 0.992 | locus YCL011C, strain gbp2, active compounds read low 1.01 | locus YCL016C, strain dcc1, active compounds read low 1.03 | locus YCL061C, strain MRC1, active compounds read low 0.984 | locus YCL069W, strain vba3, active compounds read low 0.969 | locus YCR088W, strain abp1, active compounds read low 0.987 | locus YDL005C, strain med2, active compounds read low 0.983 | locus YDL040C, strain nat1, active compounds read low 0.982 | locus YDR001C, strain nth1, active compounds read low 0.989 | locus YDR069C, strain doa4, active compounds read low 0.979 | locus YDR137W, strain rgp1, active compounds read low 1.1 | locus YDR159W, strain sac3, active compounds read low 0.875 | locus YDR195W, strain ref2 0.942 | locus YDR297W, strain sur2, active compounds read low 1 | locus YDR334W, strain swr1, active compounds read low 0.963 | locus YDR335W, strain msn5, active compounds read low 1.01 | locus YDR392W, strain spt3, active compounds read low 0.743 | locus YEL003W, strain gim4, active compounds read low 0.975 | locus YEL037C, strain rad23, active compounds read low 0.969 | locus YEL061C, strain CIN8 (second series), active compounds read low 0.98 | locus YER015W, strain faa2, active compounds read low 0.994 | locus YER016W, strain bim1, active compounds read low 1.06 | locus YER111C, strain swi4, active compounds read low 0.997 | locus YER155C, strain BEM2 (second series), active compounds read low 0.874 | locus YFR010W, strain ubp6, active compounds read low 0.966 | locus YGL167C, strain pmr1, active compounds read low 0.976 | locus YGL173C, strain kem1, active compounds read low 0.961 | locus YGL227W, strain vid30, active compounds read low 0.996 | locus YGL240W, strain doc1, active compounds read low 0.962 | locus YGL253W, strain hxk2, active compounds read low 1.01 | locus YHR013C, strain ard1, active compounds read low 0.964 | locus YHR027C, strain rpn1, active compounds read low 0.996 | [1] 1.03 | [2] 1.08 | locus YHR142W, strain chs7, active compounds read low 1.03 | locus YJL092W, strain hpr5, active compounds read low 0.988 | locus YJL095W, strain BCK1 (second series), active compounds read low 0.989 | [3] 1.03 | locus YJL115W, strain asf1, active compounds read low 0.974 | locus YJL129C, strain trk1, active compounds read low 1 | locus YJL154C, strain vps35, active compounds read low 0.986 | locus YJL164C, strain tpk1, active compounds read low 0.962 | locus YJL166W, strain qcr8, active compounds read low 0.955 | locus YJL187C, strain SWE1, active compounds read low 1.01 | [4] 0.987 | locus YKL160W, strain elf1, active compounds read low 1.05 | locus YKR026C, strain gcn3, active compounds read low 0.964 | locus YKR091W, strain srl3, active compounds read low 0.99 | locus YLL001W, strain dnm1, active compounds read low 0.959 | locus YLL026W, active compounds read low 0.999 | locus YLL041C, strain sdh2, active compounds read low 0.977 | locus YLR027C, strain aat2, active compounds read low 1 | [5] 1.07 | locus YLR221C, strain rsa3, active compounds read low 0.997 | locus YLR258W, strain gsy2, active compounds read low 1 | locus YLR262C, strain YPT6 (second series), active compounds read low 1.04 | locus YLR320W, strain mms22, active compounds read low 0.922 | locus YLR342W, strain FKS1, active compounds read low 1.02 | locus YLR357W, strain rsc2, active compounds read low 0.934 | locus YLR370C, strain arc18, active compounds read low 0.999 | locus YLR384C, strain iki3, active compounds read low 1 | locus YML120C, strain ndi1, active compounds read low 0.969 | locus YMR058W, strain fet3, active compounds read low 0.978 | locus YMR125W, strain sto1, active compounds read low 1 | locus YMR129W, active compounds read low 0.971 | locus YMR205C, strain PFK2, active compounds read low 0.973 | locus YMR231W, strain pep5, active compounds read low 0.985 | locus YNL071W, strain lat1, active compounds read low 0.982 | [6] 0.951 | locus YNL209W, strain ssb2, active compounds read low 0.99 | locus YNL248C, strain rpa49, active compounds read low 1.02 | locus YNL322C, strain KRE1 (second series), active compounds read low 1 | locus YNR049C, strain mso1, active compounds read low 1 | locus YOR001W, strain rrp6, active compounds read low 0.953 | locus YOR070C, strain gyp1, active compounds read low 1 | locus YOR080W, strain dia2, active compounds read low 0.977 | locus YOR083W, strain WHI5, active compounds read low 1 | locus YOR106W, strain vam3, active compounds read low 1.04 | [7] 1.06 | locus YOR265W, strain rbl2, active compounds read low 1 | locus YOR270C, strain vph1, active compounds read low 1.06 | locus YOR290C, strain snf2, active compounds read low 1.04 | locus YPL051W, strain arl3, active compounds read low 1.04 | locus YPL078C, strain atp4, active compounds read low 1.03 | locus YPL106C, strain sse1, active compounds read low 0.949 | locus YPL240C, strain hsp82, active compounds read low 0.985 | [8] 1.07
